Bioassay records from PubChem.
Only some compounds are listed: those with a hit (about 21% of all), similar ones and a draw of the others.
Cycloheximide cs: counter-screen hit for Shiga toxin inhibitors, cycloheximide; cell reporter, cycloheximide protein synthesis inhibition counterscreen; max response, %; 300,000 compounds, 12% hits; in the data active = max response mostly above about 13%, no sharp cut-off; inactive = mostly below about 14%; also: read at 38.3 µM for the half of the compounds with a filed dose; 0% is about no effect
Pf growth 96h: inhibits malaria parasite growth, 96 h; P. falciparum luciferase reporter growth, 96 h; Potency, µM (top dose mostly 28.7 µM), inactives show at the top dose activity change, negative = inhibition, actives largely listed as inhibitors; 320,000 compounds, 6.9% hits; AID 504834; also: potency is read from the fitted curve at half-maximal effect; % is scaled to controls: 0 for no effect and ±100 for the full control effect
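P. falciparum expressing integrated firefly luciferase grown in erythrocytes (2% hematocrit, 0.05% parasitemia final) with compounds for 96 hours at 37 C, 5% CO2. Growth inhibition read as loss of luminescence after adding luciferase detection reagent.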
Pf growth 48h: inhibits P. falciparum growth in the first generation, 48 h; P. falciparum luciferase growth in erythrocytes, 48 h; Potency, µM (titrated, usually from 28.7 µM), for the others: at the highest dose activity change, negative = inhibition, actives largely listed as inhibitors; 310,000 compounds, 5.9% hits; also: potency is read from the fitted curve at half-maximal effect; % is scaled to controls: 0 for no effect and ±100 for the full control effect
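Firefly luciferase activity from engineered P. falciparum reports growth; inhibitors lower the luminescent signal. Cultures contained 2% hematocrit erythrocytes at 0.1% final parasitemia.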
Shiga toxin inh: inhibitors of Shiga toxin in Vero cells; Vero cells, Shiga toxin protein synthesis inhibition reporter; AID 2315; inhibition, % at 38.7 µM; 290,000 compounds, 9.2% hits; in the data active = inhibition mostly above about 28%, no sharp cut-off; inactive = mostly below about 43%; also: 0% is about no effect
NS1 inh: blocks influenza NS1 protein function; 270,000 compounds, 0.4% hits; Potency, µM (highest dose often 46.1 µM), inactives show at the highest dose activity, positive = more growth; calls by dose curve; also: potency is read from the fitted curve at half-maximal effect; actives are rising curves; nearly all actives have a fitted effect of over 50% in size
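A cell-based growth assay was used: compounds that relieve NS1-induced slow growth of budding yeast raise OD600. Assay medium was yeast nitrogen base with ammonium sulphate and -URA supplement, pH 6.0, with 2% galactose.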
FBPA Giardia inh: inhibitors of Giardia lamblia fructose-1,6-bisphosphate aldolase | 290,000 compounds, 0.71% hits | Potency, µM (series often up to 59.6 µM), for inactives: at the top dose activity, negative = inhibition, most hits filed as inhibitors | A8B2U2 | purified Giardia FBPA; also: potency is read from the fitted curve at half-maximal effect; % is scaled to controls: 0 for no effect and ±100 for the full control effect; nearly all actives have a fitted effect of over 55% in size
Target sequence (A8B2U2 whole entry, looked up): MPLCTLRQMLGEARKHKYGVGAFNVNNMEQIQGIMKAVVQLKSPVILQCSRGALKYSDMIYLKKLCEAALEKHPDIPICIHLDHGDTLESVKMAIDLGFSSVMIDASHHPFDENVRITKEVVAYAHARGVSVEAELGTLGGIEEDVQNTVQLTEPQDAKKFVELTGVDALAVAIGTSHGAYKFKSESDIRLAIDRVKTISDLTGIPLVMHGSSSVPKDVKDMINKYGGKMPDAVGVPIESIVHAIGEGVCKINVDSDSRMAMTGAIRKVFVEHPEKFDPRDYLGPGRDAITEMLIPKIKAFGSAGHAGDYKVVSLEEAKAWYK
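Giardia FBPA (40 nM reagent) was preincubated 10 min at RT with compound (up to 57.5 uM final), then substrate plus GAPDH/TPI/NAD/arsenate coupling system with diaphorase/resazurin was added; resorufin fluorescence (525/598 nm) was read after 20 min.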
* = called active by the depositor; i = inactive; ? = inconclusive; . = no result shown; [ ] = dose if it differs, or a comment. Unless noted, calls follow the shape of the dose curve; as a rule, active = well fitted curve in the direction sought with a large enough effect; inconclusive = small, poorly fitted or top-dose-only effect, or another doubt; inactive = no such curve, though single readings can be large; an effect the other way counts as inactive or inconclusive.

SMILES	Cycloheximide cs	Pf growth 96h	Pf growth 48h	Shiga toxin inh	NS1 inh	FBPA Giardia inh
Cc1cccc(Cn2c(SCc3ccc(C(=O)N4CCCCCC4)cc3)nc3ccncc32)c1	19.0	.	.	8.1	.	.
Cn1nccc1C(=O)N(CCN1CCCCC1)CC1CCCN(C2CCCC2)C1 (stereo unspecified)	22.6*	64.9%	-19.1%	23.1	-3.5%	6.0%
CCn1c(CNC(=O)c2ccc(Cl)cc2)nnc1SCC(=O)NC1=NCCS1	-3.5	8.28µM*	4.3%	-8.0	6.0%	-15.3%
CCNS(=O)(=O)c1ccc(NC(=O)Nc2ccccc2OC)cc1	9.5*	10.1%	25.6%	4.1	1.9%	-3.3%
CN(C)Cc1ccccc1-c1cncnc1Nc1ccncc1	.	.	.	.	.	-1.2%
Cc1ccc(NC(=S)NNC(=S)NCc2ccccc2)cc1	-3.2	?	21.6%	18.2	-18.1%	12.4%
COc1ccc(S(=O)(=O)Nc2ccc(F)c(F)c2)cc1C(=O)N1CCOCC1	-1.1	14.9%	13.4%	-10.0	-7.6%	6.7%
N#CC1(NC(=O)COC(=O)c2cc([N+](=O)[O-])ccc2N2CCOCC2)CCCCC1	.	-1.7%	?	.	.	.
Oc1c(C=Nc2ccc(Cl)cn2)sc2ccccc12	28.6*	12.1%	200.9%	14.0*	-30.9%	5.1%
CN(C)c1ccc(CN(CC2CCCO2)C(=O)c2cc3ccccc3o2)cc1 (stereo unspecified)	.	?	-24.2%	.	.	.
O=C(NCC(=O)N1CCCC1)c1ccccc1F	20.5	89.1%	58.3%	52.9*	4.4%	-9.5%
Cc1cc(C)cc(NC(=O)c2cnn(-c3ccccc3)c2C2CCNCC2)c1	-2.0	?	?	5.6	.	-0.2%
O=C(NCC(=O)N1CCCCCCC1)c1ccccc1Br	.	15.3%	5.8%	.	.	.
Cc1cc(N/N=C/c2ccc(O)cc2)c2cccc(C)c2n1	4.9	9.28µM*	0.37µM*	14.1	-3.4%	10.8%
CC12CN3CCN(CC(C3)/C1=N/NC(=O)Nc1ccccc1)C2	24.9*	?	42.4%	37.2	5.0%	3.0%
Cc1ccc(NCC(=O)c2ccc([N+](=O)[O-])cc2)cc1	42.8*	?	?	85.3*	.	-6.0%
Cn1cc(Cl)c(C(=O)NNC(=S)NC2CCCCC2)n1	23.0*	2.9%	18.7%	54.0*	-2.5%	7.0%
C[C@@]12C(=O)Nc3ccc(Br)cc3C(=O)N1[C@H]1c3cc(Br)ccc3OC[C@@H]1[C@@H]2c1ccccc1	.	3.29µM*	3.29µM*	.	.	.
COCCN1CCN(C(=O)c2ccc3oc(CCCc4ccccc4)nc3c2)CC1	22.9*	-12.7%	48.4%	111.8*	-11.4%	.
Cc1cccc(N(C)S(=O)(=O)c2nnc(NC(=O)C3CCCCC3)s2)c1	.	-13.1%	-13.0%	.	.	.
Cc1ccc(C2(c3noc(CN(C)Cc4cnn(C)c4)n3)CCCC2)cc1	-1.2	11.7µM*	10.7%	1.9	4.7%	-5.4%
Cc1cccc([C@@H]2[C@@H]3C(=O)N(Cc4ccccc4)C(=O)[C@@H]3[C@]3(CC(C)C)C(=O)N(c4cccc(F)c4)C(=O)N23)c1	.	?	9.28µM*	.	.	.
COc1ccc(Cl)cc1N(CC(=O)N/N=C/c1ccc(OC(C)C)cc1)S(=O)(=O)c1ccc(C)c([N+](=O)[O-])c1	-1.6	?	?	-3.5	23.1%	0.6%
COc1ccc(N2CCN(C(CNC(=O)COc3ccccc3)c3ccco3)CC2)cc1 (stereo unspecified)	.	47.6%	-10.6%	.	.	.
C[C@@H](NC(=O)c1coc(=O)c(Br)c1)c1ccccc1	20.2*	-20.8%	-16.3%	25.6	-4.4%	3.1%
SMILES	Cycloheximide cs	Pf growth 96h	Pf growth 48h	Shiga toxin inh	NS1 inh	FBPA Giardia inh
CCC1CCCCN1CCCNC(=O)Cn1c2ccccc2c2nc(=O)cc(C)n21 (stereo unspecified)	-2.2	14.9%	11.9%	13.3	-6.2%	.
COCCNC(=O)CN1C(=O)NC2(CCCc3cc(OC)ccc32)C1=O (stereo unspecified)	-4.1	1.2%	-2.9%	-8.2	3.9%	-2.5%
CCO[C@H]1OC(C(=O)N2CCN(Cc3ccc4c(c3)OCO4)CC2)=C[C@@H](c2ccc(Br)cc2)[C@@H]1CCCO	1.1	5.22µM*	10.4µM*	-12.0	-12.4%	2.0%
Cc1ccc(Nc2nc(N)nc(CN3CCN(c4ccccc4F)CC3)n2)cc1	12.0	6.57µM*	?	-1.9	?	-7.6%
Cc1cc(C)cc(N(C(=O)Cn2nnc3ccccc32)C(C(=O)NCc2ccco2)c2ccncc2)c1 (stereo unspecified)	11.1	17.8%	-21.2%	34.2	-8.9%	-25.4%
Cc1ccc(NC(=O)c2cc(-c3ccco3)on2)cc1	40.9*	7.4%	349.6%	132.7*	-17.2%	?
CCCCN(Cc1nc2ccccc2c(=O)[nH]1)C(=O)COc1ccc(F)cc1Cl	.	3.7µM*	2.62µM*	.	.	.
S=C(NC1CCCCC1)N(CCc1nc2ccccc2[nH]1)C1CCCC1	-6.2	13.1µM*	?	17.6	-13.3%	1.0%
C/C=C(\C)C(=O)N1CC2(CC(c3cccc(NC(=O)COc4ccc(Cl)cc4)c3)=NO2)C[C@@H]1C(N)=O (stereo partly specified)	-3.3	?	11.7µM*	29.8	-3.4%	-4.6%
O=C(NNC(=S)Nc1ccc(Cl)c(Cl)c1)c1cccc([N+](=O)[O-])c1	1.9	25.2%	3.2%	9.6	-32.5%	7.8%
N#CC1=C(N)N=C(SCc2cccc3ccccc23)C(C(N)=O)C12CCCCC2 (stereo unspecified)	-2.6	11.7µM*	.	-10.9	8.2%	-4.0%
CCc1nnc(NC(=O)c2c(C)nn(-c3ccccc3)c2Cl)s1	42.4*	?	0.7%	31.0	-40.3%	8.5%
CC(C)(C)OC(=O)N[C@@H](Cc1ccccc1)C(=O)NCC1CCC(C(=O)N[C@@H](CC(=O)O)C(=O)O)CC1 (stereo partly specified)	-5.3	-7.6%	.	-2.4	8.8%	0.9%
CCCCN(C(=O)C1CCCC1)C1CCS(=O)(=O)C1 (stereo unspecified)	.	26.4%	22.2%	.	.	.
O=C(c1csc(Nc2ccccc2Cl)n1)N1CCCC1	53.4*	2.33µM*	21.0%	108.1*	-43.1%	3.1%
CCNc1ccc2noc3c2c1C(=O)c1ccccc1-3	16.6	?	35.1%	21.2	16.1%	-22.3%
O=c1[nH]c2ccccc2c2cn(-c3ccccc3)nc12	17.6*	?	-18.9%	60.5*	-4.2%	-16.4%
CCC1=C(OC(=O)N(CC)CC)N2C(=O)OC(=NCC(=O)OC)[C@]2(C)[C@H]2C1=CC[C@H]1C(=O)N(CC(=O)OC)C(=O)[C@H]12	-2.8	64.2%	30.7%	-10.4	-5.4%	5.0%
Cc1c(NC(=O)C(=O)/C=C(/O)c2ccccc2)c(=O)n(-c2ccccc2)n1C	-1.6	-0.1%	31.1%	-2.1	4.4%	-15.9%
COc1ccc(CCNC(=O)CSc2nnc(C(C)N(C)C)n2Cc2ccccc2)cc1OC (stereo unspecified)	-1.8	-20.7%	?	-20.2	-2.5%	-0.1%
